# Experimental data published in PubChem BioAssay (NCATS).
# Records with an inconclusive call do not appear. Entries that show only a call come without a potency. A number with no mark means an inactive call. Activity calls are given as the source filed them. Unless noted, the call rests on the fitted dose curve; in most records, active means well fitted curve in the direction sought with a large enough effect; inconclusive means small, poorly fitted or top-dose-only effect, or another doubt; inactive means no such curve, though single readings can be large; an effect the other way counts as inactive or inconclusive.
# Columns and labels:
# [1] = NS1 protein of Zika virus - qHTS assay to identify small molecule inhibitors in human HEK 293 cells (AID 1347053); further: series mostly up to about 46 µM; nearly all actives have a fitted effect of over 55% in size
# Procedure, shortened: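 Readout was TR-FRET using paired anti-NS1 antibodies after 24 h infection of HEK 293 cells with ZIKV MR766 (MOI = 0.5). Compound preceded virus by 1 h; reduced signal reflects lower NS1 expression.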
# [2] = qHTS for Inhibitors of the Functional Ribonucleoprotein Complex (vRNP) of Lassa (LASV) Arenavirus: LASV Primary Screen - GLuc reporter signal (AID 1347082; calls by dose curve; tested in HEK293 reporter line; further: series mostly up to about 57 µM; nearly all actives have a fitted effect of over 60% in size)
# [3] = qHTS for Inhibitors of the Functional Ribonucleoprotein Complex (vRNP) of Lassa (LASV) Arenavirus: Viability assay - alamar blue signal for LASV Primary Screen (AID 1347083; calls by dose curve; tested in HEK293 reporter line; further: nearly all actives have a fitted effect of over 80% in size; further: potency means the concentration at half of the fitted maximal effect)
# [4] = qHTS of pediatric cancer cell lines to identify multiple opportunities for drug repurposing: Primary screen for TC32 cells (AID 1347089); further: nearly all actives have a fitted effect of over 60% in size
# Procedure, shortened: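 In the primary qHTS, MIPE compounds were tested at 11 concentrations (0.78 nM to 46 µM) and NPC compounds at 8 (0.59 nM to 46 µM) on TC32 cells for 48 h. CellTiter-Glo luminescence gave viability.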
# [5] = qHTS of pediatric cancer cell lines to identify multiple opportunities for drug repurposing: Primary screen for DAOY cells (AID 1347090); further: series mostly up to about 46 µM; nearly all actives have a fitted effect of over 55% in size
# Procedure, shortened: (§1)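 Viability measured as metabolically active cells via CellTiter-Glo luminescence following 48 hours of compound exposure, 11-point dilutions in confirmatory testing. 500-1,000 cells/well plated 5 hours before dosing; controls were DMSO and 2.3 µM bortezomib.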
# [6] = qHTS of pediatric cancer cell lines to identify multiple opportunities for drug repurposing: Primary screen for SJ-GBM2 cells (AID 1347091)
# Procedure, shortened: as §1
# [7] = qHTS of pediatric cancer cell lines to identify multiple opportunities for drug repurposing: Primary screen for A673 cells (AID 1347092); further: nearly all actives have a fitted effect of over 45% in size; further: potency means the concentration at half of the fitted maximal effect
# Procedure, shortened: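 48 h compound exposure, A673, 500-1,000 cells/well, 37 degrees C/5% CO2. MIPE: 11-point, 0.78 nM-46 µM; NPC: 8-point, 0.59 nM-46 µM (final). Readout CellTiter-Glo luminescence after 15 min RT.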
# [8] = qHTS of pediatric cancer cell lines to identify multiple opportunities for drug repurposing: Primary screen for SK-N-MC cells (AID 1347093); further: potency means the concentration at half of the fitted maximal effect
# Procedure, shortened: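 Metabolically active cells were quantified by ATP-dependent luminescence (CellTiter-Glo, 15 min at room temperature) following 48 h treatment. Cells had been plated at 500-1,000 per well and settled for 5 h beforehand.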
# [9] = qHTS of pediatric cancer cell lines to identify multiple opportunities for drug repurposing: Primary screen for BT-37 cells (AID 1347094); further: series mostly up to about 57 µM
# Procedure, shortened: (§2)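 Plated cells (500-1,000 per well, growth media) were allowed to settle for 5 hours, treated with compound dilutions for 48 hours, then lysed with CellTiter-Glo for 15 min at room temperature before luminescence reading.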
# [10] = qHTS of pediatric cancer cell lines to identify multiple opportunities for drug repurposing: Primary screen for NB-EBc1 cells (AID 1347095); further: potency means the concentration at half of the fitted maximal effect
# Procedure, shortened: as §2
# [11] = qHTS of pediatric cancer cell lines to identify multiple opportunities for drug repurposing: Primary screen for U-2 OS cells (AID 1347096); further: nearly all actives have a fitted effect of over 50% in size
# Procedure, shortened: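 Viability after 48 h compound treatment at 37C, 500-1,000 cells/well, read as ATP luminescence with CellTiter-Glo. Primary screens used 11-point (MIPE, 0.78 nM-46 µM) or 8-point (NPC, 0.59 nM-46 µM) final concentrations; follow-up screens used 11-point dilutions.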
# [12] = qHTS of pediatric cancer cell lines to identify multiple opportunities for drug repurposing: Primary screen for Saos-2 cells (AID 1347097); further: nearly all actives have a fitted effect of over 40% in size
# Procedure, shortened: as §2
# [13] = qHTS for Inhibitors of the Functional Ribonucleoprotein Complex (vRNP) of Lymphocytic Choriomeningitis Arenaviruses (LCMV): Viability assay - alamar blue signal for LCMV Primary Screen (AID 1347085; calls by dose curve; tested in HEK293 reporter line; further: series mostly up to about 57 µM; nearly all actives have a fitted effect of over 80% in size)
# [14] = molecular target: Nucleoprotein (Lymphocytic choriomeningitis virus (strain Armstrong)) (UniProt P09992); test: qHTS for Inhibitors of the Functional Ribonucleoprotein Complex (vRNP) of Lymphocytic Choriomeningitis Arenaviruses (LCMV): LCMV Primary Screen - GLuc reporter signal (AID 1347086; calls by dose curve; further: series mostly up to about 57 µM; nearly all actives have a fitted effect of over 70% in size)
# Chain of Nucleoprotein (Lymphocytic choriomeningitis virus (strain Armstrong)) (P09992 whole entry, looked up): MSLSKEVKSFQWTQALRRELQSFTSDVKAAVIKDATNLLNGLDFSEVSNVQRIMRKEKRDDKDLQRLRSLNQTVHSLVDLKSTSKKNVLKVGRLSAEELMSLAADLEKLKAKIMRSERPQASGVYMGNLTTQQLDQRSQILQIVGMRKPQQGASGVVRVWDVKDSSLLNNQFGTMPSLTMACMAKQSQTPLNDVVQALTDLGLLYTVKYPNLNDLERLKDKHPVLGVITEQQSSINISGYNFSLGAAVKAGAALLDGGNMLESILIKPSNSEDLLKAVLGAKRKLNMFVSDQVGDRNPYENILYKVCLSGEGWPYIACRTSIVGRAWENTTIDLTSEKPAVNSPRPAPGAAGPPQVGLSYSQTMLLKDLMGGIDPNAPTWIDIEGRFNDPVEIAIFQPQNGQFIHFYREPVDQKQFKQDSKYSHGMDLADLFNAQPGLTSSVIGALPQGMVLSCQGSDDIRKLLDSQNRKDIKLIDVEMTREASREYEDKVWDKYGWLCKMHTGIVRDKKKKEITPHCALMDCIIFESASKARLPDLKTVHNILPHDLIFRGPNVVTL
structure (smiles),measurement,setting,value
CC(Cc1ccccc1)N(C)Cc1ccco1 (stereo not drawn),outcome,[1],inactive
same,Potency,[2],inactive
same,Potency,[3],inactive
same,Potency,[4],inactive
same,Potency,[5],inactive
same,Potency,[6],inactive
same,Potency,[7],inactive
same,Potency,[8],inactive
same,Potency,[9],inactive
same,Potency,[10],inactive
same,Potency,[11],inactive
same,Potency,[12],inactive
CCN(CC)C(=O)[C@@H]1C=C2c3cccc4[nH]cc(c34)C[C@H]2N(C)C1,outcome,[1],inactive
same,Potency,[2],inactive
same,Potency,[13],inactive
same,Potency,[14],inactive
same,Potency,[4],inactive
same,Potency,[5],inactive
same,Potency,[6],inactive
same,Potency,[7],56.6 µM (active)
same,Potency,[11],inactive
O=c1oc2ccccc2c(O)c1Cc1c(O)c2ccccc2oc1=O,outcome,[1],inactive
same,Potency,[2],inactive
same,Potency,[3],inactive
same,Potency,[13],inactive
same,Potency,[14],inactive
same,Potency,[4],inactive
same,Potency,[5],inactive
same,Potency,[7],inactive
same,Potency,[8],15 µM (active)
same,Potency,[9],inactive
same,Potency,[10],15 µM (active)
same,Potency,[11],inactive
same,Potency,[12],inactive
C[C@]12CC[C@H]3[C@@H](CCC4=CC(=O)CC[C@@H]43)[C@@H]1CC[C@@H]2OC(=O)CCC1CCCCC1,outcome,[1],inactive
same,Potency,[2],inactive
same,Potency,[3],inactive
same,Potency,[13],inactive
same,Potency,[14],inactive
same,Potency,[4],inactive
same,Potency,[5],inactive
same,Potency,[7],inactive
same,Potency,[11],inactive
CC(C)c1c(CN(C)C(C)Cc2ccccc2)n(C)n(-c2ccccc2)c1=O (stereo not drawn),outcome,[1],inactive
same,Potency,[2],inactive
same,Potency,[3],inactive
same,Potency,[13],inactive
same,Potency,[14],inactive
same,Potency,[4],inactive
same,Potency,[5],inactive
same,Potency,[7],inactive
same,Potency,[8],inactive
same,Potency,[9],inactive
same,Potency,[10],inactive
same,Potency,[11],inactive
same,Potency,[12],inactive
S=c1nc[nH]c2nc[nH]c12,Potency,[2],inactive
same,Potency,[3],6.11 µM (active)
Nc1nc2[nH]cc(CCc3ccc(C(=O)N[C@@H](CCC(=O)O)C(=O)O)cc3)c2c(=O)[nH]1,Potency,[2],inactive
same,Potency,[3],inactive
CC(=O)NC[C@H]1CN(c2ccc(N3CCOCC3)c(F)c2)C(=O)O1,Potency,[2],inactive
same,Potency,[3],inactive
same,Potency,[13],inactive
O=C1OC(CCN2CCCCC2)OC1(c1ccccc1)c1ccccc1 (stereo not drawn),outcome,[1],inactive
same,Potency,[2],inactive
same,Potency,[3],inactive
same,Potency,[13],inactive
same,Potency,[14],inactive
same,Potency,[4],inactive
same,Potency,[6],inactive
same,Potency,[9],inactive
same,Potency,[10],inactive
same,Potency,[11],inactive
same,Potency,[12],inactive
Nc1nc2ccc(OC(F)(F)F)cc2s1,Potency,[2],inactive
CC(C)(CO)[C@@H](O)C(=O)NCCCO,Potency,[2],inactive
same,Potency,[3],inactive
same,Potency,[13],inactive
same,Potency,[14],inactive
O=C1[C@@H]2[C@H]3CC[C@H](C3)[C@@H]2C(=O)N1CCCCN1CCN(c2ncccn2)CC1,Potency,[2],inactive
same,Potency,[3],inactive
same,Potency,[13],inactive
same,Potency,[14],inactive
CC(CC(C#N)(c1ccccc1)C(C)C)N(C)C (stereo not drawn),Potency,[2],inactive
same,Potency,[3],inactive
same,Potency,[13],inactive
same,Potency,[14],inactive
CC(=O)OCC(=O)[C@@]1(O)[C@H](C)C[C@H]2[C@@H]3CCC4=CC(=O)C=C[C@]4(C)[C@@]3(F)[C@@H](O)C[C@@]21C,Potency,[2],inactive
same,Potency,[3],inactive
same,Potency,[13],inactive
same,Potency,[14],inactive
CC[C@H](C)C(=O)O[C@H]1C[C@H](O)C=C2C=C[C@H](C)[C@H](CC[C@@H](O)C[C@@H](O)CC(=O)O)[C@H]21,Potency,[2],inactive
same,Potency,[3],inactive
same,Potency,[13],inactive
same,Potency,[14],inactive
CC(=O)OC(C)C[N+](C)(C)C (stereo not drawn),Potency,[2],inactive
same,Potency,[3],inactive
same,Potency,[13],inactive
same,Potency,[14],inactive
N[C@@H](CCC(=O)N[C@@H](CS)C(=O)NCC(=O)O)C(=O)O,Potency,[2],inactive
same,Potency,[3],inactive
same,Potency,[13],inactive
same,Potency,[14],inactive
COC(=O)N/N=C/c1c[n+]([O-])c2ccccc2[n+]1[O-],Potency,[2],inactive
same,Potency,[3],inactive
same,Potency,[13],inactive
same,Potency,[14],inactive
CC(=O)OCC1=C(C(=O)O)N2C(=O)[C@@H](NC(=O)Cc3cccs3)[C@H]2SC1,Potency,[2],inactive
same,Potency,[3],inactive
same,Potency,[13],inactive
same,Potency,[14],inactive
C=CCN1C[C@H](C(=O)N(CCCN(C)C)C(=O)NCC)C[C@@H]2c3cccc4[nH]cc(c34)C[C@H]21,Potency,[2],inactive
same,Potency,[3],inactive
same,Potency,[13],inactive
same,Potency,[14],inactive
CC(C)(C)NCC(O)COc1ccccc1OCC1CCCO1 (stereo not drawn),Potency,[2],inactive
same,Potency,[3],inactive
same,Potency,[13],inactive
same,Potency,[14],inactive
CN1Cc2cc(C(=O)N3CCC(C4CCNCC4)CC3)ccc2NC(CC(=O)O)C1=O (stereo not drawn),Potency,[2],inactive
same,Potency,[3],inactive
same,Potency,[13],inactive
same,Potency,[14],inactive
CCOc1ncc(F)c(=O)[nH]1,Potency,[2],inactive
same,Potency,[3],inactive
same,Potency,[13],inactive
same,Potency,[14],inactive
Cn1c(=O)c2c(ncn2CC(=O)O)n(C)c1=O,Potency,[2],inactive
same,Potency,[3],inactive
same,Potency,[13],inactive
same,Potency,[14],inactive
O=C(O)CCCC[P+](c1ccccc1)(c1ccccc1)c1ccccc1,Potency,[2],inactive
same,Potency,[3],inactive
same,Potency,[13],inactive
same,Potency,[14],inactive
Cc1c(NC(=O)c2cccnc2)c(=O)n(-c2ccccc2)n1C,Potency,[2],inactive
same,Potency,[3],inactive
same,Potency,[13],inactive
same,Potency,[14],inactive
CCN(CC)C(=O)c1ccc(O)c(OC)c1,Potency,[2],inactive
same,Potency,[3],inactive
same,Potency,[13],inactive
same,Potency,[14],inactive
